Source: PubChem (several laboratories)
BJeLR lethal – MLPCN primary cell-based screen for lethality selective to Ras in HRASV12 cells. BJeLR (HRASV12) viability, CellTiter-Glo ATP luminescence, 48 h. inhibition, % (no concentration beside the values). 300,000 compounds, 0.17% hits. AID 1554, 2009; in the data active means inhibition above about 50%
RecA splice inh – Mtb RecA intein splicing inhibitors, primary screen, biochemical, fluorescence, HTS. Protein RecA (Mycobacterium tuberculosis (strain ATCC 25618 / H37Rv)), P9WHJ3. cell-free RecA intein splicing. inhibition, % (concentration not given with the values). 290,000 compounds, 0.75% hits; in the data active means inhibition above about 30%;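 further: 0% = vehicle wells and 100% = reference inhibitor control wells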
PrP 5UTR inh – inhibition of PrP 5' UTR reporter expression. cell-based PrP 5' UTR mRNA reporter, plate reader. inhibition, % (test concentration not listed). 340,000 compounds, 0.35% hits. AID 488862, 2010; in the data active means inhibition above about 52%; further: 0 = median of the neutral control wells
3CLpro inhibitor – SARS-CoV 3CLpro protease inhibitors, primary screen, biochemical, quenched FRET; recombinant SARS-CoV 3CLpro, quenched FRET peptide cleavage; inhibition, % at 6 µM; Replicase polyprotein 1ab (Severe acute respiratory syndrome coronavirus), P0C6X7; 290,000 compounds, 0.14% hits; in the data active means inhibition above about 12%
PrPC TRFRET – inhibitors of human cell surface prion protein PrPC, primary screen, cell-based, TR-FRET. Major prion protein (Homo sapiens), P04156. TR-FRET read-out. inhibition, % at 13.8 µM. 370,000 compounds, 0.43% hits. AID 720596, 2013; in the data active means inhibition above about 24%; further: 0% = median of the test wells and 100% = reference compound wells
Mtb hypoxia inh – PubChem AID 1159583 | M. tuberculosis hypoxia-regulated fluorescent reporter, fluorescence | 300,000 compounds, 0.1% hits | fluorescence inhibition, % (no concentration beside the values); in the data active means fluorescence inhibition mostly above about 23%, no sharp cut-off; inactive means mostly below about 17%
Numbers without * were called inactive; nt = no result given. Shown are actives, neighbours in structure and some others; about 1.4% of the full set was active somewhere.

SMILES	BJeLR lethal	RecA splice inh	PrP 5UTR inh	3CLpro inhibitor	PrPC TRFRET	Mtb hypoxia inh
CC(=O)c1ccc(NC(=O)c2ccc([N+](=O)[O-])o2)cc1	-3	1	-24	-6	5	73*
CCOc1ccccc1-c1c2cc(O)c(=O)cc-2oc2cc(O)c(O)cc12	nt	nt	-15	1	nt	37*
ClC(Cl)(Cl)c1nc2ccccc2n2nncc12	48	55*	-6	-3	23	nt
CCOC(=O)c1c(NC(=O)COC(=O)c2ncc(Cl)c(Cl)c2Cl)sc(C(=O)N(C)C)c1C	-3	38*	-2	nt	nt	13
COc1ccc(C2CC(=O)C=C(c3ccc(C)c(F)c3)C2)cc1 (stereo not given)	nt	nt	nt	nt	nt	23
O=c1c2c([nH]n1-c1ccccc1)CCSC2	2	63*	-4	-1	1	-12
Cc1cc(C)cc(NS(=O)(=O)c2ccc(-c3cnc(C4CC4)o3)cc2)c1	58*	2	67*	3	18	7
NC(=O)CCCn1c(C(=O)c2ccc(Cl)cc2)c2ccc([N+](=O)[O-])cc2[n+]1[O-]	2	7	-5	nt	-5	40*
Nc1nc(CCl)nc(Nc2cccc3ccccc23)n1	125*	16	nt	-4	-1	nt
CCN(CC)S(=O)(=O)c1ccc(NN=Cc2cccnc2)nc1	nt	nt	nt	nt	nt	9
COC(=O)C1=C(C(=O)OC)C2N(C)c3ccc(OC)cc3[C@@]23CC(C(=O)OC)N(C(=O)c2cc(C)oc2C)C3=N1 (stereo not given in full)	nt	nt	nt	nt	nt	11
Cc1onc(C(=O)N2CCN(C(c3ccccc3)c3ccccc3)CC2)c1[N+](=O)[O-]	75*	1	-7	-1	3	nt
O=C(C[n+]1ccccc1)NN=Cc1ccc(C(=O)O)cc1	nt	nt	nt	nt	nt	7
Cc1c(C(N)=O)c(-c2ccccc2)nn1-c1ccccc1	-16	-7	-13	-1	0	13
CC(Oc1ccc(Cl)cc1Cl)c1nc(-c2ccc(NC(=O)c3ccncc3)cc2)no1 (stereo not given)	17	2	-4	-1	11	-3
O=C1CCN(N=Nc2cccc(Cl)c2)N1	4	40*	nt	-4	nt	nt
CCOC(=O)c1c(CCl)nc2ccccc2c1-c1ccccc1	2	41*	-11	3	-11	nt
COc1ccc(NC(=O)/C(C#N)=C/c2ncc([N+](=O)[O-])n2C)c(OC)c1	-5	37*	-14	-1	-2	-14
CC1CN(C(C)CO)C(=O)c2cccc(NC(=O)c3ccncc3)c2OC1CN(C)Cc1ccc(C(=O)O)cc1 (stereo not given)	nt	nt	nt	nt	nt	18
O=C(Cn1nnc(-c2ccc(F)cc2)n1)Nc1cccc(S(=O)(=O)N2CCCC2)c1	nt	nt	-18	nt	15	35*
CC(C)(C)C1CCc2sc(-c3nnc(CCl)o3)cc2C1 (stereo not given)	7	51*	48	6	-5	18
Cn1nc([N+](=O)[O-])c(C(C#N)c2ccccn2)c(Cl)c1=O (stereo not given)	nt	46*	9	2	-8	22
CC(=O)Nc1cc2ccccc2oc1=O	11	-2	-9	-1	-2	1
O=C(Nc1ccc(S(=O)(=O)NC2=NCCCCC2)cc1)c1cccs1	nt	nt	-9	nt	3	30*
ON=C(c1ccc(Cl)cc1)c1cc2ccccc2o1	nt	nt	nt	nt	nt	5
Cc1ccc(S(=O)c2snnc2C)cc1 (stereo not given)	-8	2	-20	-4	0	5
O=C(CCl)Nc1ccc(N2CCCCCC2)cc1	-2	48*	-5	1	-7	15
O=C(OCC#CCSc1nnc(-c2ccc(Br)cc2)o1)c1ccco1	-8	1	-8	-5	1	35*
COC(=O)C1=CC(C(=O)OC)C2C3=C(C(=O)C24CCCCC4)C(C)n2c(=O)n(-c4ccccc4)c(=O)n2C3C1 (stereo not given)	nt	nt	nt	nt	nt	22
CCOC(=O)/C(C#N)=C1/SC(C)C(=O)N1c1ccc(Br)cc1 (stereo not given)	-8	32*	-21	0	6	11
